Experiment [1] concerns Wnt5a (protein binding on small-molecule microarray). Description: small molecules binding Wnt5a protein – biophysical, small-molecule microarray, 635/667 nm fluorescence, primary screen (AID 1142).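 Note: fluorescence read at 667 nm with signal to noise per printed feature.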 The conditions noted are these: 635 nm fluorescence, higher = more signal.
A short description of experiment [2]: ATP-based viability of Huh7 replicon cells – cell-based, CellTiter-Glo luminescence, basal, 48 h, cytotoxicity control for HCV replication inhibitor project, primary screen (AID 1143).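 Note: Huh7 hepatoma cells carrying a hepatitis C replication reporter with no stimulus; test concentration not given here.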 The conditions noted are these: higher = more signal, called active from +8 up or from −8 down.
The nature of experiment [3]: basal CRE-LacZ reporter activity in PC12 – cell-based, unstimulated, primary screen (AID 1145). The settings on record: no forskolin, luminescence, 4.5 h, higher = more signal, called active from +8 up or from −8 down.
A short description of experiment [4]: forskolin-driven CRE-LacZ activity in PC12 – cell-based, CRE-LacZ reporter, forskolin-stimulated, primary screen (AID 1146).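 Note: PC12 cells with 6xCRE LacZ reporter stimulated by forskolin 10 µM; beta-galactosidase reporter signal reflecting CREB driven transcription.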 The settings on record: luminescence, 4.5 h, higher = more signal, called active from +8 up or from −8 down.
The target of experiment [5] is Streptavidin (Streptomyces avidinii) (UniProt P22629). Description: compounds binding control protein streptavidin – biophysical, small-molecule microarray, 635/667 nm fluorescence, artefact control for SMM compound annotation, primary screen (AID 1147).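 Note: signal reflects streptavidin binding to arrayed compounds as a control protein.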 The conditions noted are these: higher = more signal.
Experiment [6] in a line: probe aInhba binding on compound microarray – biochemical, small-molecule microarray, 635/667 nm fluorescence, primary screen (AID 1148).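 Note: score merges 667nm spot fluorescence with signal-to-noise for antibody binding to printed compounds.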 The settings on record: higher = more signal.
Experiment [7] concerns the target Torsin-1A (Homo sapiens) (UniProt O14656). The experiment is described as follows: TOR1A wild-type binding on microarray – cell lysate, small-molecule microarray, lysate, 635/667 nm, primary screen (AID 1149). The settings on record: COS7 hTOR1A-WT lysate, 635 nm fluorescence, higher = more signal.
For experiment [8] the target is unchanged. The experiment is described as follows: torsin A mutant lysate binding on microarrays – cell lysate, small-molecule microarray, COS7 lysate, 635/667 nm fluorescence, primary screen (AID 1150).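 Note: score pools 667 nm emission and signal to noise measuring lysate protein binding.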 The conditions noted are these: COS7 hTOR1A mutant lysate, 635 nm fluorescence, higher = more signal.
Experiment [9] has as its system Sonic hedgehog protein (Shh). Description: Sonic hedgehog microarray binding compounds – biochemical, small-molecule microarray, 635/667 nm fluorescence, primary screen (AID 1151).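 Note: Shh protein binding to compounds spotted on small-molecule microarray slides; score combines spot fluorescence intensity with signal-to-noise across triplicate slides.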 The conditions noted are these: 635 nm fluorescence, higher = more signal.
Experiment [10] can be described thus: optical density shifts of acrAB sulA E. coli – strain DRC41, OD650, 48 h, E. coli filamentation inducer project, primary screen (AID 1152).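 Note: E. coli MC1000 strain DRC41 lacking acrAB efflux pump and sulA.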 The conditions noted are these: higher = more signal, called active from +8 up or from −8 down.
Experiment [11] can be described thus: probe aLefty1 binding on compound microarray – biochemical, small-molecule microarray, 635/667 nm fluorescence, primary screen (AID 1153).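 Note: score merges spot fluorescence with signal-to-noise ratio from the scanned slide images.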 The settings on record: higher = more signal.
Experiment [12] in a line: plasmodial surface anion channel blockers, osmotic lysis – cell-based, P. falciparum Indochina, OD700, 1 h, primary screen (AID 1154). The settings on record: P. falciparum Indochina infected RBC osmotic lysis, higher = more signal, called active from +8 up or from −8 down.
Experiment [13] is described as follows: plasmodial surface anion channel blockers, osmotic lysis – cell-based, P. falciparum Indochina, OD700, 2 h, primary screen (AID 1155).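 Note: lysis reports solute entry through the parasite surface anion channel PSAC.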 The conditions noted are these: P. falciparum Indochina infected erythrocytes, higher = more signal, called active from +8 up or from −8 down.
Experiment [14] is described as follows: changes in parasitized red cell lysis, either direction – P. falciparum Indochina, OD700, 3 h, PSAC antagonist project, primary screen (AID 1156). The conditions noted are these: P. falciparum-infected erythrocytes, osmotic lysis, higher = more signal, called active from +8 up or from −8 down.
A short description of experiment [15]: plasmodial surface anion channel blockers, osmotic lysis – cell-based, P. falciparum Indochina, OD700, 18 h, primary screen (AID 1157). The settings on record: P. falciparum Indochina infected erythrocytes, osmotic lysis OD700, 18 h; higher = more signal, called active from +8 up or from −8 down.
The nature of experiment [16]: S6 kinase pathway phospho-S6 level changes – cell-based, A549, cytoblot, luminescence, serum-stimulated, primary screen (AID 1158).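 Note: serum-stimulated A549 lung adenocarcinoma cells; signal is phosphorylated S6 detected by cytoblot immunostaining with HRP secondary.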 The conditions noted are these: 5 h, higher = more signal.
The target in experiment [17] is NADPH oxidase 2 (Homo sapiens) (UniProt P04839). Description: compounds shifting NOX2 Amplex Red fluorescence – cell-based, HEK293-NOX2, PMA-stimulated, NOX inhibitor project, primary screen (AID 1159). Note: test concentration not given here. The settings on record: 45 min, higher = more signal, called active from +8 up or from −8 down.
The target in experiment [18] is NADPH oxidase 4 (Homo sapiens) (UniProt Q9NPH5). The experiment is described as follows: compounds shifting NOX4 Amplex Red fluorescence – cell-based, HEK293-NOX4, tetracycline-induced, NOX inhibitor project, primary screen (AID 1160). The conditions noted are these: HEK293-NOX4, Amplex Red H2O2 fluorescence, 45 min; higher = more signal, called active from +8 up or from −8 down.

In experiment [19] the target is NADPH oxidase 5 (Homo sapiens) (UniProt Q96PH1). Description: compounds shifting NOX5 Amplex Red fluorescence – cell-based, HEK293-NOX5, NOX inhibitor project, primary screen (AID 1161). The conditions noted are these: HEK293-NOX5, ionomycin, 45 min, higher = more signal.
Experiment [20] in a line: compound effects on lung adenocarcinoma cell viability – A549, calcein-AM fluorescence, 48 h, basal, profiling panel (AID 1162). Note: test concentration not given here. The settings on record: higher = more signal.

Active and inactive are the calls of the source.

NADPH oxidase 2 (Homo sapiens), sequence (P04839 whole entry, looked up): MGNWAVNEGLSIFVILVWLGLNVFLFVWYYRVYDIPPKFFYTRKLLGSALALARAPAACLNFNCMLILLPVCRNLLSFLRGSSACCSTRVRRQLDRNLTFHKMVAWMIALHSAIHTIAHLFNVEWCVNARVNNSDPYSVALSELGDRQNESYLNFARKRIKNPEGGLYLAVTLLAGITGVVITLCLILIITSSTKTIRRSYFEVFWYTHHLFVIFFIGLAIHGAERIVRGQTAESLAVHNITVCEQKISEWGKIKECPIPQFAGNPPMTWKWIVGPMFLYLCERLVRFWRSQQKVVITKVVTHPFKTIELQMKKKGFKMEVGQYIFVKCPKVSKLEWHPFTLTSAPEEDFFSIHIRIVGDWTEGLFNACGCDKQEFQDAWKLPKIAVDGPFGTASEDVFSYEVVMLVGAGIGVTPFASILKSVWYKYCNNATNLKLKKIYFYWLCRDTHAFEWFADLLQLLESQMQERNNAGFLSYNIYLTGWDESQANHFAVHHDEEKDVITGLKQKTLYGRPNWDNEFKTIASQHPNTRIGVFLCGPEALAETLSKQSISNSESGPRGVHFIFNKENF
NADPH oxidase 5 (Homo sapiens), sequence (Q96PH1 whole entry, looked up): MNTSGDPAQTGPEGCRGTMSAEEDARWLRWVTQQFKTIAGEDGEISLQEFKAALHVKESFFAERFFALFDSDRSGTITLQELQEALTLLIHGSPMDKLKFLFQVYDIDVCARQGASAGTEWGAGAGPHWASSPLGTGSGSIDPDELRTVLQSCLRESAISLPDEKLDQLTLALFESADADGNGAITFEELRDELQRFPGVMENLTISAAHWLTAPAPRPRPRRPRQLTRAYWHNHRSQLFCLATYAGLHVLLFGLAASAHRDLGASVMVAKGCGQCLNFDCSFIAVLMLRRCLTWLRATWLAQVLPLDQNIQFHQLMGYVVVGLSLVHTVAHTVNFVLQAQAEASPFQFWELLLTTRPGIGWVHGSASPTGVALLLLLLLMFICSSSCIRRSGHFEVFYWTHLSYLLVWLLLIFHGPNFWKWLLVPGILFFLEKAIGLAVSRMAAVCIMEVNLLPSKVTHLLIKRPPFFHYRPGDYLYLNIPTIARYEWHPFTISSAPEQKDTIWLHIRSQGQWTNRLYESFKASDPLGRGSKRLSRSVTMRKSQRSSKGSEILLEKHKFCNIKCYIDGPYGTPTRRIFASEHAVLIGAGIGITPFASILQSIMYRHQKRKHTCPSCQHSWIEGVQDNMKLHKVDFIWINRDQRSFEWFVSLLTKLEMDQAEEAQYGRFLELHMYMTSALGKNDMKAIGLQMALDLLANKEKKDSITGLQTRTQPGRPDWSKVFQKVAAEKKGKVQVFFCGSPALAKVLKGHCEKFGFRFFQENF
Streptavidin (Streptomyces avidinii), sequence (P22629 whole entry, looked up): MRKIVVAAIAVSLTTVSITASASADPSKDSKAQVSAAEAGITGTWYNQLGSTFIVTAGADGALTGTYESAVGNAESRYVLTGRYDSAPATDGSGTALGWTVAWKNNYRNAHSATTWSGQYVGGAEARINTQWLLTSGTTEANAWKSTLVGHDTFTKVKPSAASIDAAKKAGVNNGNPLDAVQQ
Torsin-1A (Homo sapiens), sequence (O14656 whole entry, looked up): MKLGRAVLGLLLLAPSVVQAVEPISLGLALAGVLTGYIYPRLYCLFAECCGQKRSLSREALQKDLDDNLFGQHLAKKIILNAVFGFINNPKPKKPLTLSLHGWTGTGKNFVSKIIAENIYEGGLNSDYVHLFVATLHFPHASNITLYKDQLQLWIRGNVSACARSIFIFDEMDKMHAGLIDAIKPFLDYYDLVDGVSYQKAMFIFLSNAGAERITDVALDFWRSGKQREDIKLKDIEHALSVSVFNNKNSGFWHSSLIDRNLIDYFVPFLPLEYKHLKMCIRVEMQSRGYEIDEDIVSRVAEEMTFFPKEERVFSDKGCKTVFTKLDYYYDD
NADPH oxidase 4 (Homo sapiens), sequence (Q9NPH5 whole entry, looked up): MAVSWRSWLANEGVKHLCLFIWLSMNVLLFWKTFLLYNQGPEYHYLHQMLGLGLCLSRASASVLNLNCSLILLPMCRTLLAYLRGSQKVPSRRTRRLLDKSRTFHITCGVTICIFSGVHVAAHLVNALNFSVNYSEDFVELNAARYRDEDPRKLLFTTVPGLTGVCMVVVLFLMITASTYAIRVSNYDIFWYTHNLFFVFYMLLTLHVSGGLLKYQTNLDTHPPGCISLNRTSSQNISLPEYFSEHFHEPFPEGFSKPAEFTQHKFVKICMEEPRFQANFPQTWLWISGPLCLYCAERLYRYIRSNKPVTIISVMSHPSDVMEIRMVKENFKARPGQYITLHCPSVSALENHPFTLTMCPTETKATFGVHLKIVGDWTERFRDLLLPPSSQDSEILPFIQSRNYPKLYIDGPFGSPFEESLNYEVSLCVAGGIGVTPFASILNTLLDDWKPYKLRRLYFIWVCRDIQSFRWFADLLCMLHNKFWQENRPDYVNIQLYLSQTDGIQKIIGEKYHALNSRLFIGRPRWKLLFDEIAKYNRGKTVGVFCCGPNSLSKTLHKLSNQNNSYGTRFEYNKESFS

`C=CCN1C(=O)[C@@]2(O[C@@H](CCO)[C@H]([Si](C)(C)c3ccc(OC)cc3)[C@H]2C)c2cc(N3C(=O)c4cccc5cccc3c45)ccc21`: the composite z-score in experiment [1] is -0.1; in experiment [5] it was 0.168; in experiment [6], 0.017; in experiment [7] it was 0.408; in [8] it was 0.579; in [9], 0.567. For the same compound, in [11], the composite z-score was 0.0313. Besides, the z-score in [2] was -7.95 (inactive); in experiment [3], 22.3 (active); in [4], -4.22 (inactive); in [10], 1.29 (inactive); in [12], 24.5 (active); in experiment [13], 9.43 (active). The z-score in experiment [14] was 0.0469 (inactive); in experiment [15] it was 2.56 (inactive); in experiment [16], 0.0438; in experiment [17], -0.167 (inactive); in [18], 0.606 (inactive); in [19], 1.25. The z-score in experiment [20] is -3.04.

In the case of `NC(=O)NCC#Cc1ccc2c(c1)[C@]1(C(=O)N2)[C@H](c2ccc(OCCO)cc2)N2[C@H](c3ccccc3)[C@H](c3ccccc3)OC(=O)[C@H]2[C@@H]1C(=O)Nc1nc2ccccc2s1`, the composite z-score in [1] is 0.151; in experiment [5], 0.453; in [6], 0.0253; in [7], -0.033; in [8], 0.254; in [9], 0.0186. In addition, the composite z-score in experiment [11] was 0.122. The z-score in experiment [2] was -0.0246 (inactive); in experiment [3], -0.0246 (inactive); in experiment [4], 0.625 (inactive); in experiment [10], 2 (inactive); in experiment [12] it was 2.5 (inactive); in experiment [13], 2.06 (inactive). The z-score was 1.53 (inactive) in [14]; 1.33 (inactive) in [15]; -0.199 in [16]; 1.43 (inactive) in [17]; 0.57 (inactive) in [18]; 1.16 in experiment [19]. Besides, the z-score in [20] is 0.0942.

`C[N+](C)(C)CCCC[C@@H]1NC(=O)[C@H]2C[C@@H](C(=O)NCCCCCN)[C@@H](c3cccc(OCCO)c3)N2C1=O`: the composite z-score in experiment [1] is 0.165; in experiment [5], 1.04; in experiment [6] it was 0.147; in experiment [7] it was 0.918; in [8], 1.7; in experiment [9], -0.197. In experiment [11], this compound came in with a composite z-score of 0.857. The z-score in experiment [2] was -1.18 (inactive); in experiment [3], 0.0124 (inactive); in experiment [4] it was -1 (inactive); in [10], 2.36 (inactive); in [12], 1.76 (inactive); in experiment [13], 0.858 (inactive). For the same compound, the z-score was -1.26 (inactive) in [14]; 0.57 (inactive) in experiment [15]; -0.0325 in experiment [16]; 1.03 (inactive) in experiment [17]; -0.833 (inactive) in experiment [18]; 2.24 in experiment [19]. In experiment [20], the z-score is -0.013.

Consider `COCCCNC(=O)[C@@]1(CCS(=O)(=O)c2ccccc2)N=C(c2ccc(OCCCO)cc2)O[C@H]1c1ccccc1CN=[N+]=[N-]`, for which the composite z-score was 0.671 in [1]; 1.41 in experiment [5]; 0.358 in experiment [6]; -0.183 in experiment [7]; 0.186 in experiment [8]; 0.744 in experiment [9]. In experiment [11], this compound came in with a composite z-score of 1.03. Further, the z-score in [2] was -5.36 (inactive); in experiment [3], 2.57 (inactive); in [4] it was -1.7 (inactive); in [10], 2.33 (inactive); in experiment [12] it was 23.5 (active); in experiment [13], 4.65 (inactive). Also, the z-score in experiment [14] was 2.25 (inactive); in [15], 0.425 (inactive); in [16] it was 3.83; in experiment [17] it was 0.439 (inactive); in experiment [18], -0.383 (inactive); in experiment [19], -0.497. Further, the z-score in [20] is 1.

As for `CN1C=C(C(=O)OCCS(C)(=O)=O)C(C(=O)OCCS(C)(=O)=O)=CC(CCCO)=CC1c1cccs1` (stereo not given), the composite z-score in experiment [1] is 0.131; in experiment [5], -0.0015; in [6] it was -0.299; in experiment [7], 0.408; in [8], 0.0286; in experiment [9], 1.05. Also, the composite z-score in experiment [11] was -0.0011. In addition, the z-score in experiment [2] is -0.894 (inactive); in experiment [3], 5.95 (inactive); in [4], -1.56 (inactive); in [10], 0.302 (inactive); in experiment [12], 1.91 (inactive); in experiment [13], -1.53 (inactive). In addition, the z-score in experiment [14] was -0.727 (inactive); in experiment [15], -1.71 (inactive); in experiment [16], -0.496; in [17], 0.92 (inactive); in experiment [18], 0.858 (inactive); in experiment [19] it was 0.0246. Moreover, the z-score in experiment [20] was 2.6.

On to `COC(=O)C1=CC(CCCO)=CC(C2CC2)N(Cc2cc3c(cc2Br)OCO3)C=C1C(=O)OC` (stereo not given), for which the composite z-score is 0.135 in experiment [1]; 1.22 in [5]; 0.143 in experiment [6]; 0.777 in [7]; 1.61 in experiment [8]; -0.593 in experiment [9]. For the same compound, the composite z-score in [11] turned out to be 0.248. In addition, the z-score was -2.77 (inactive) in [2]; 0.389 (inactive) in experiment [3]; -0.562 (inactive) in [4]; 1.55 (inactive) in [10]; 2.31 (inactive) in experiment [12]; -1.2 (inactive) in experiment [13]. In addition, the z-score is -0.183 (inactive) in experiment [14]; -0.951 (inactive) in experiment [15]; 0.771 in [16]; 0.0713 (inactive) in experiment [17]; 1.24 (inactive) in experiment [18]; 1.91 in experiment [19]. Further, the z-score in experiment [20] was 0.589.

On to `C/C=C/[C@@H](CCn1cc(CCO[Si](C(C)C)(C(C)C)C(C)C)nn1)[Si](C)(C)c1ccc(OC)cc1`, for which the composite z-score was -0.569 in [1]; -1.27 in experiment [5]; -0.39 in experiment [6]; -0.72 in [7]; 0.741 in experiment [8]; -0.526 in experiment [9]. Further, the composite z-score in [11] was -0.315. In addition, the z-score in [2] is -3.19 (inactive); in experiment [3], 3.29 (inactive); in experiment [4], -1.01 (inactive); in experiment [10] it was 0.415 (inactive); in [12], 0.305 (inactive); in experiment [13] it was 0.0452 (inactive). Besides, the z-score in [14] was -0.606 (inactive); in experiment [15], -1.92 (inactive); in [16], 2.96; in experiment [17], -0.937 (inactive); in experiment [18], 0.0135 (inactive); in [19], -0.497. Also, the z-score in experiment [20] is 1.74.

With `C=C[C@H](OC)[C@@H](OC(=O)Nc1ccc(OC)cc1)c1ccc(OC)c(O)c1`, the composite z-score is -0.307 in experiment [1]; -1.38 in experiment [5]; -0.348 in [6]; -0.86 in [7]; -0.657 in experiment [8]; 0.149 in experiment [9]. The composite z-score in experiment [11] was -0.0984. Moreover, the z-score is -0.088 (inactive) in experiment [2]; 2.03 (inactive) in experiment [3]; -1.53 (inactive) in experiment [4]; 2.02 (inactive) in experiment [10]; 1.27 (inactive) in [12]; -1.23 (inactive) in experiment [13]. For the same compound, the z-score is -1.84 (inactive) in experiment [14]; -1.83 (inactive) in [15]; -0.443 in experiment [16]; -2.28 (inactive) in [17]; -1.92 (inactive) in experiment [18]; -2 in [19]. Besides, the z-score in experiment [20] was 0.29.

Values taken from PubChem BioAssay.
